# Unmarked numbers belong to inactive results. Calls of active or inactive are those of the source. The rule behind the calls is not given here.
# Test: Biochemical counterscreen for C difficile toxins, absence of UDPG, inhibitor dose response (AID 720650)
# Details: series mostly up to 19.5 µM; activity change, negative = inhibition: at the top concentration
Compound,"activity change, negative = inhibition",AC50
Cc1ccc(CNCCCn2cnc(C(=O)Nc3ccc(C)c(C)c3)n2)o1,3.86%,
O=C(Nc1ccc(O)cc1)/C(=C/c1ccco1)NC(=O)c1ccccc1,,14.7 µM (active)
CCN1CC(CNCc2cn(-c3ccc(OC)cc3)nc2-c2ccccc2Cl)CC1=O (stereo not drawn),-3.53%,
Cc1[nH]c(-c2ccc(F)cc2)cc1C(=O)N1CCN(c2ccccc2)CC1,0.332%,
O=C1Cc2cc(S(=O)(=O)NCc3ccccc3Cl)cc3c2N1CCC3,6.63%,
CCOc1ccccc1/C=C/c1onc(C)c1S(=O)(=O)N1CCC(C(=O)NC(C)C)CC1,2.28%,
O=C(CC(=O)N/N=C/c1ccc(O)cc1)N/N=C/c1ccc(O)cc1,,9.03 µM (active)
COc1cccc2sc(NNC(=O)C3COc4ccccc4O3)nc12 (stereo not drawn),,0.972 µM (active)
Nc1cc(=O)[nH]c(SCC(=O)Nc2ccccc2Sc2ccc(Cl)cc2)n1,-18%,
Cc1c(C(=O)c2ccccc2)c2ccccn2c1CCc1ccccn1,1.91%,
CCCc1cc(=O)oc2c3c(cc(OCC(=O)NCCCn4ccnc4)c12)OC(C)(C)CC3,11.7%,
Oc1ccc(/C=N/N2CCN(Cc3ccccc3)CC2)cc1,,> 39 µM
O=C(COC(=O)c1ccc(F)cc1F)c1ccc[nH]1,-3.4%,
CC(=O)c1ccc(NC(=O)CNCC(c2ccccc2)N(C)C)cc1 (stereo not drawn),-3.41%,
CCn1c(SCC(=O)OC)nnc1-c1ccccc1,-3.54%,
O=C(C[C@@H]1CC[C@@H]2[C@H](COC[C@H](O)CN2C(=O)c2ccccn2)O1)NC1CCC1,-5.75%,
Cc1ccc(/C=C/c2onc(C)c2S(=O)(=O)N2CCC(C(=O)NC(C)(C)C)CC2)cc1,-0.872%,
CCCNC(=O)C1CCN(S(=O)(=O)c2c(C)noc2/C=C\c2ccc(OC)cc2)CC1,-7.57%,
COc1ccc(C(=O)Nc2cc(Cl)ccc2C(=O)O)cc1,,10.4 µM (active)
O=C(Nc1cc(S(=O)(=O)N2CCOCC2)ccc1N1CCOCC1)c1ccccc1Cl,,> 39 µM
Cc1nn(C2CC(O)C(O)C(CO)O2)c(=O)[nH]c1=O (stereo not drawn),-11.3%,
COc1ccc(/C=C\c2onc(C)c2S(=O)(=O)N2CCC(C(=O)NCc3ccco3)CC2)cc1,-7.32%,
CCc1ccc(NC(=O)C2=CC(c3ccc(OC)cc3)=NS(=O)(=O)N2C)cc1,-6.94%,

# Reference: PubChem BioAssay AID720650 (Broad Institute, 2013)
